Source: PubChem BioAssay
Rows were chosen to be rich in hits. Some 7.3% of all compounds tested hit in one or more screens of this group.
ELG1 genotox: qHTS screen for small molecules that induce genotoxicity in human embryonic kidney (HEK293T) cells expressing luciferase-tagged ELG1 | 330,000 compounds, 1.3% hits | HEK293T ELG1-luciferase reporter, luminescence, 16 h | AID 504466, 2011 | Potency, µM (top dose mostly 46 µM), without a hit: top-dose activity change, positive = activation, hits mostly activators; also: % of control where 0% means no effect; nearly all actives have a fitted effect of over 60% in size
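HEK293T cells expressing luciferase-tagged ELG1 were exposed to compound or DMSO vehicle for 16 hr at 37 °C and 5% CO2. Luciferase activity was then measured with ONE-Glo after 30 min at room temperature.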
KinaseGlo FLuc: Counterscreen for Luciferase (Kinase-Glo TM) Inhibition. Luciferin 4-monooxygenase (Photuris pensylvanica), Q27757. Kinase-Glo luciferase, ATP luminescence, 8 min. Potency, µM (top dose mostly 38.3 µM), inactives show top-dose activity change, negative = inhibition, hits mostly inhibitors. 200,000 compounds, 0.28% hits. AID 1379, 2008; also: % is scaled to controls: 0 for no effect and ±100 for the full control effect; nearly all actives have a fitted effect of over 60% in size
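Recombinant Kinase-Glo luciferase, 10 uM ATP (linear range), luciferin; imidazole pH 7.2 / KCl / MgCl2 / Tween / BSA buffer; 8 min RT; luminescence.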
FLuc counter: qHTS profiling assay for firefly luciferase inhibitor/activator using purifed enzyme and Km concentrations of substrates (counterscreen for miR-21 project); purified FLuc, Km substrates, luminescence inhibition; Potency, µM (titrated, usually from 57.5 µM), inactives show top-dose activity change, negative = inhibition, hits mostly inhibitors; Luciferin 4-monooxygenase (Photinus pyralis), P08659; 360,000 compounds, 6.9% hits;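 also: plate controls were vehicle for no effect and reference inhibitor for full effect; nearly all actives have a fitted effect of over 55% in size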
Target sequence (P08659 whole entry, looked up): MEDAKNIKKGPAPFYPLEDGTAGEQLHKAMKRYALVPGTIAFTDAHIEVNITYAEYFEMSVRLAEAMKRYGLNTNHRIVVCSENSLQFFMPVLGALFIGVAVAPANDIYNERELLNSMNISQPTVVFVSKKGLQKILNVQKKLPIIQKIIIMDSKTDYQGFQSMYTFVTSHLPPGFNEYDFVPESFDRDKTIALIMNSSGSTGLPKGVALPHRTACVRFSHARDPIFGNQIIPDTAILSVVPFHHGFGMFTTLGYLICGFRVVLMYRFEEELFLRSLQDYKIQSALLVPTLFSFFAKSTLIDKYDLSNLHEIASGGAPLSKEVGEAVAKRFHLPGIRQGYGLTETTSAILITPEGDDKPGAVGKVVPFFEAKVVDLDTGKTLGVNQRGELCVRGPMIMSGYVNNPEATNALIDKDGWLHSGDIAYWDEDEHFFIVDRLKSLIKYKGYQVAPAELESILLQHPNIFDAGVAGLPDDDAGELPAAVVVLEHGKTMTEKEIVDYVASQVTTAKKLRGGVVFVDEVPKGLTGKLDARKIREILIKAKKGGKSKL
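Purified P. pyralis luciferase, 10 nM final, with Km-level 10 uM D-luciferin and 10 uM ATP in 50 mM Tris acetate pH 7.5, 10 mM Mg acetate, 0.01% Tween-20, 0.05% BSA; 6-point qHTS titration about 60 µM downward; luminescence read.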
NPC1 promoter act: qHTS Assay for NPC1 Promoter Activators | Huh7 NPC1 promoter luciferase reporter, 24 h | Potency, µM (highest dose often 9.22 µM), inactives show top-dose activation, usual class: activators | 320,000 compounds, 2.4% hits | AID 485313, 2010; also: % of control where 0% means no effect; nearly all actives have a fitted effect of over 60% in size
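Stably transfected Huh7 (NPC1 promoter→luciferase), 1500 cells/well in Opti-MEM + 10% FBS, 2 h settle, then compound 24 h at 37 °C. Luminescence after 10 min with Amplite reagent.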
Rab9 prom act: qHTS Assay for Rab9 Promoter Activators; Potency, µM (doses to about 9.22 µM), without a hit: at the top dose activation, negative = inhibition, actives largely listed as activators; Huh7 Rab9 promoter-luciferase reporter, luminescence, 24 h; 320,000 compounds, 2.8% hits; also: % of control where 0% means no effect; nearly all actives have a fitted effect of over 60% in size
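Luminescence read-out: Huh7 cells stably expressing Rab9-luciferase, treated 24 h with compound at 37 °C, then lysed with luciferase reagent for 10 min at ambient before reading.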
SMN2 splice enh: qHTS Assay for Enhancers of SMN2 Splice Variant Expression; HEK293 SMN2-luciferase splicing reporter, luminescence, 30-36 h; Potency, µM (titrated, usually from 46.1 µM), without a hit: at the top dose activity change, positive = activation, actives largely listed as activators; 210,000 compounds, 2.8% hits; AID 1458, 2008; also: % of control where 0% means no effect; nearly all actives have a fitted effect of over 55% in size
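HEK293 cells carry an SMN2 […]–luciferase reporter in which exon 7 inclusion puts luciferase in frame. Cells were plated 10-12 h before compound addition, then incubated 30-36 h at 37C. ONE-Glo luminescence was read; sodium butyrate at 4.5 mM final served as control.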
* = called active by the depositor; ? = inconclusive; . = no result shown; [ ] = dose if it differs, or a comment. Calls follow the shape of the dose curve; as a rule, active = well fitted curve in the direction sought with a large enough effect; inconclusive = small, poorly fitted or top-dose-only effect, or another doubt; inactive = no such curve, though single readings can be large; an effect the other way counts as inactive or inconclusive. Potency is read from the fitted curve at half-maximal effect.

SMILES | ELG1 genotox | KinaseGlo FLuc | FLuc counter | NPC1 promoter act | Rab9 prom act | SMN2 splice enh
COc1cc(SC)ccc1C(=O)Nc1ccccc1 | ? | -1% | 6.7µM* | 8% | 28% | ?
Nc1nc(-c2ccc3ccccc3c2)cs1 | 4.6µM* | -6% | 3.8µM* | 3.2µM* | 0.79µM* | 11µM*
COc1cccc(CN2CCc3nc(Nc4ccc5c(c4)OCCO5)ncc3C2)c1 | . | . | 24µM* | . | . | .
O=C(COc1ccc(Cl)cc1Cl)NC(=S)N1CCCc2ccccc21 | 3% | 2% | 27µM* | -26% | 4% | -29%
O=C(Nc1ccc2nc(-c3ccccc3)[nH]c2c1)c1ccco1 | ? | -2% | 11µM* | ? | ? | 16µM*
CCOC(=O)c1[nH]c2ccc(OC)cc2c1C | ? | -3% | 13µM* | ? | ? | 4%
O=C(Nc1nc(SCc2ccc(F)cc2)ns1)c1ccco1 | 13% | 2% | 21µM* | 13% | 20% | 18µM*
Cc1cc(C(=O)COc2cccnc2[N+](=O)[O-])c(C)n1-c1ccccc1F | 5% | . | 6µM* | 23% | 12% | .
CC(C)(C)c1ccc(OC(=O)N2CCOCC2)cc1 | ? | . | 15µM* | 4% | ? | .
O=C(NCCc1ccc(F)cc1)C(=O)NCC(c1ccc2c(c1)OCO2)N1CCOCC1 (configuration not stated) | . | . | -3% | . | . | .
Cc1ccc(CCNc2nc3c(S(=O)(=O)c4ccc(C)cc4)nnn3c3ccsc23)cc1 | . | . | 0% | . | . | .
N/C(=N\OC(=O)c1ccccc1Br)c1cccc([N+](=O)[O-])c1 | 5.8µM* | . | 2.4µM* | 2.2µM* | 1.3µM* | .
CCCN1CCN(c2nnc(-n3cccc3C(=O)Nc3cc(Cl)ccc3C)s2)CC1 | . | . | -15% | . | . | .
Cc1cc(N2CCC(C(=O)Nc3ccc(F)cc3F)CC2)n2nc(C)c(-c3ccc(Cl)cc3)c2n1 | . | . | 4% | . | . | -2%
CN1CCc2c(sc3c2C(=O)NC(c2ccc(OC(=O)c4ccc(C(C)(C)C)cc4)cc2)N3)C1 (configuration not stated) | . | . | 11µM* | . | . | -1%
COC(=O)c1cccc(NC(=S)NCc2ccc(F)cc2)c1 | -4% | -2% | 4% | 10% | -6% | 7.1µM*
Cc1ccc2nc(NC(=O)c3ccc4c(c3)OCO4)sc2c1 | 14% | -4% | 0.95µM* | 1.6µM* | 1.1µM* | 11µM*
c1ccc2nc(-c3ccc(N4CCOCC4)cc3)ccc2c1 | ? | ? | 0.27µM* | 0.25µM* | 0.1µM* | ?
COc1ccccc1C(=O)Nc1cccc(SC)c1 | ? | 0% | 17µM* | -2% | 16% | 21%
[ClH+][Cu][ClH+].[Cu].[OH2+]c1ccc2ccccc2c1CN1CCCCC1.[OH2+]c1ccc2ccccc2c1CN1CCCCC1 | . | -7%[7.66 µM] | . | . | . | -24%[9.22 µM]
Nc1ccc(-c2ccc(C(=O)O)s2)cn1 | 2% | -14% | 19µM* | 8% | 2% | 14%
Cc1ccc(NC(=O)CN2C(=O)CSc3ccc(S(=O)(=O)N4CCCC4)cc32)c(C)c1 | . | . | -9% | . | . | .
Cc1occc1C(=O)N/N=C/C=C/c1ccccc1 | ? | -14% | ? | 3.5µM* | 3.5µM* | 13µM*
COc1ccc(CNC(=O)CCC2N=C3c4ccccc4N=C(SCc4cccc(F)c4)N3C2=O)cc1 (configuration not stated) | . | . | 5% | . | . | .
Cc1ccccc1NS(=O)(=O)c1ccc2c3c(cccc13)C(=O)N2C | 21µM* | . | 2% | -5% | 0% | .
SMILES | ELG1 genotox | KinaseGlo FLuc | FLuc counter | NPC1 promoter act | Rab9 prom act | SMN2 splice enh
COC(=O)c1ccc(-c2ccc(/C=N/N3C(=O)C4C5C=CC(CC5)C4C3=O)o2)cc1 (configuration not stated) | -7% | -3% | 24µM* | 3.2µM* | 3.2µM* | 5µM*
Cc1ccc(NC(=O)c2cccs2)cc1[N+](=O)[O-] | -1% | -2% | 21µM* | 21% | 27% | .
CN1CCN(c2ncnc3c2cnn3-c2ccc(Cl)cc2)CC1 | ? | -7% | 0.95µM* | ? | 0.4µM* | 0%
COc1ccc(NC(=O)Nc2cccc3ccccc23)cc1OC | 8% | . | -8% | -2% | -1% | .
CC(=O)NNc1nc(-c2ccc(NC(C)=O)cc2)cs1 | -1% | -2% | 1% | 0% | -2% | 13%
O=C(N/N=C/c1ccncc1)c1cccc(NC(=O)c2ccccc2Cl)c1 | -3% | -1% | ? | -2% | 5% | 2%[1.84 µM]
COc1ccccc1C/C(N)=N/OC(=O)/C=C/c1ccccc1 | 2% | 0% | ? | -1% | 15% | 6%
N/C(=N\OC(=O)Cc1ccc(Cl)cc1)c1ccncc1 | -1% | -1% | -4% | -2% | -4% | -4%
FC(F)(F)c1ccccc1-c1ccc2ncnc(NC3CCNCC3)c2c1 | . | -1% | . | . | . | -2%
Cc1cc(-c2nc(-c3ccncc3)no2)ccc1[N+](=O)[O-] | ? | . | 4.8µM* | 2.2µM* | 4µM* | .
COc1ccc(NC(=O)CCn2c(=O)c3cccn3c3cccnc32)c(OC)c1 | . | . | -2% | . | . | .
NNC(=O)c1ccc(CSc2cccc3cccnc23)cc1 | 1% | -1% | ? | 1% | 0% | -3%
CCN(C(=O)c1cc2cc3ccc(OC)cc3nc2o1)c1cccc(C)c1 | . | . | -17% | . | . | -4%
COc1ccc(-n2ncc(C(=O)N3CCN(Cc4ccccc4)CC3)c2C2CCN(C(=O)OC(C)(C)C)CC2)cc1 | . | . | 1% | . | . | .
Cc1cccc(CNC(=O)C2CCN(S(=O)(=O)c3cccc4nonc34)CC2)c1 | . | . | -2% | . | . | .
CS(=O)(=O)N(CC(=O)O)c1ccccc1 | . | 1% | . | . | . | .
CCOc1ccc(CNC(=O)c2cccc(NC(=O)C3=C(C)OCCS3)c2)cc1 | -5% | . | ? | 4% | 17% | .
OC(Cc1nc2ccccc2[nH]1)c1ccccc1Cl (configuration not stated) | 9% | -9% | 24µM* | 24% | 22% | -1%
Cc1c(C(=O)NCCc2ccc(Cl)cc2)cccc1-n1cnc2cccnc21 | . | . | 7% | . | . | .
COc1cc(C(=O)Nc2cccc(-c3nc4cc(C)cc(C)c4o3)c2)cc(OC)c1OC | -6% | -7% | 5.4µM* | -3% | -3% | -16%
O=C(Nc1ccc(Oc2ccsc2C(=O)O)cc1)c1ccccc1 | 0% | . | 24µM* | -1% | -8% | .
CN(C)c1ccc(C=C2C(=O)OC(C)(C(C)(C)C)OC2=O)cc1 (configuration not stated) | 0% | -3% | 9.5µM* | -1% | 7% | 3%
CCc1ccc(C(=O)COC(=O)c2nn(C)c(=O)c3ccccc23)cc1 | 0% | 0% | 19µM* | -2% | -4% | 1%
COc1cccc(NC(=O)COC(=O)c2c(F)cccc2Cl)c1 | ? | 1% | ? | 17% | ? | .
COc1cc2c(cc1OC)/C(=C/C(=O)c1ccc(C)cc1)NCC2 | 7% | . | 17µM* | -2% | 6% | .
